According to PubChem BioAssay AID720597 (Broad Institute, 2013):
Potency and affinity values are given separately.

Target: NAD-dependent protein deacylase sirtuin-5, mitochondrial (Homo sapiens) (UniProt Q9NXA8)
Assay: SIRT5 deacylase inhibitors, dose response, biochemical, fluorescence imaging, cherry-pick, set 6 (AID 720597);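 also: lower AMC signal can also come from blocking the trypsin step; 0% = median of neutral control wells and -100% = median of positive control wells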
Conditions: Purified SirT5, succinyl-peptide-AMC/trypsin fluorescence; series mostly up to 15 µM; activity change, negative = inhibition: at the top concentration;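 active = fitted half-maximal dose no more than twice the top valid tested dose, for compounds that lower signal; inconclusive = fit invalid, or curve flat with activity between -70 and -30; inactive = potency past limit, curve flat within ±30, or signal increasing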

NAD-dependent protein deacylase sirtuin-5, mitochondrial (Homo sapiens), sequence (Q9NXA8 whole entry, looked up): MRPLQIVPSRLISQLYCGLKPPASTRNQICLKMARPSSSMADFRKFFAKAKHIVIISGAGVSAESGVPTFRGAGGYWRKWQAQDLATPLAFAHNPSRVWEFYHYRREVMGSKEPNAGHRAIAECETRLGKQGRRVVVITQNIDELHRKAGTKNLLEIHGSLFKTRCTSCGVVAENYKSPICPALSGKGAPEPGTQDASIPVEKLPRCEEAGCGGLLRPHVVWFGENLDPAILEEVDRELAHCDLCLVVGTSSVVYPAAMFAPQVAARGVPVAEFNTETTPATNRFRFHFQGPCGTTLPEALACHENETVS

Activity change, negative = inhibition, inactive:
COc1ccc(S(=O)(=O)Nc2ccc3c(c2)C(=O)N([C@H](C)CO)C[C@H](C)[C@H](CN(C)S(=O)(=O)c2cccs2)OCCCC[C@H](C)O3)cc1 -12.3%, COc1ccc(NC(=O)Nc2ccc3c(c2)C(=O)N([C@@H](C)CO)C[C@H](C)[C@H](CN(C)Cc2ccc(Cl)c(Cl)c2)O3)cc1 -4.73%, CC1C(=O)N2CCCc3cc(S(=O)(=O)N4CCCC4)cc1c32 (stereo unspecified) 36.2%, CC(C)OC(=O)N(C)C[C@@H]1OCc2cn(nn2)CCCC(=O)N([C@H](C)CO)C[C@H]1C -7.79%, C[C@H](O)C#Cc1ccc2c(c1)O[C@H](CN(C)Cc1ccc(-c3ccccc3)cc1)[C@H](C)CN([C@H](C)CO)S2(=O)=O -26.1%, COc1ccc(S(=O)(=O)Nc2ccc3c(c2)C(=O)N([C@H](C)CO)C[C@@H](C)[C@H](CN(C)Cc2ccc(C(F)(F)F)cc2)OCCCC[C@@H](C)O3)cc1 -1.61%, COc1ccc(S(=O)(=O)Nc2ccc3c(c2)C(=O)N([C@@H](C)CO)C[C@@H](C)[C@@H](CN(C)S(=O)(=O)c2ccccc2)OCCCC[C@@H](C)O3)cc1 12.3%, COc1ccc(S(=O)(=O)N(C)C[C@H]2Oc3ccc(NC(=O)NC4CCCCC4)cc3C(=O)N([C@H](C)CO)C[C@@H]2C)cc1 1.57%, O=C(c1ccc2c(c1)OCO2)N1CC(=O)N2[C@H](CO)[C@H](c3ccc(C#CCC4CCCC4)cc3)[C@@H]2C1 -21.9% [at 16 µM], C[C@@H]1CN([C@@H](C)CO)S(=O)(=O)c2ccc(-c3cccc(F)c3)cc2O[C@@H]1CN(C)S(=O)(=O)c1ccc(F)cc1 -17.7%, C[C@H](CO)N1C[C@H](C)[C@H](CN(C)S(=O)(=O)c2ccc(F)cc2)Oc2c(NC(=O)c3nc4ccccc4s3)cccc2C1=O 4.27%
